Measured values from PubChem BioAssay AID488899 (Broad Institute, 2010).
Out of some 330,000 compounds screened, about 2,800 (0.85%) were called active. The entries come from a sample that favours actives as a whole. Unmarked numbers belong to inactive results.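 The calls were made as follows: active = mean inhibition across replicates of 60% or more, whatever share of single replicates reaches that level; inconclusive = some that reach 60%, reason not given; inactive = mean inhibition across replicates below 60%.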

Test: MITF transcriptional activity suppression – cell-based, SK-MEL-5, single point, luciferase, primary screen (AID 488899)
Details: SK-MEL-5 TRPM1 promoter luciferase, 24 h; at 12.5 µM; stronger effect = higher value

Question: For `CCOc1cc(N2CCOCC2)c(OCC)cc1NC(=O)c1ccc(C)s1`, which inhibition is on record?
Answer: 4.27%

Question: For `CCN(CC)S(=O)(=O)c1cc(C(=O)Nc2cc(S(=O)(=O)N3CCOCC3)ccc2N2CCCC2)ccc1F`, which inhibition is on record?
Answer: 6.91%

Question: For `COc1ccc(-c2cc(C(=O)NC(Cc3c[nH]c4ccccc34)C(=O)O)c(C)o2)cc1OC` (centres undefined), which inhibition is on record?
Answer: 9.33%

Question: For `O=C(c1ccc2c(c1)N(Cc1ccc(F)cc1)C(=O)c1ccccc1S2(=O)=O)N1CCN(c2ccccn2)CC1`, which inhibition is on record?
Answer: 7.75%

Question: Which inhibition does the source give for `O=C(Oc1ccc(-c2nc(-c3ccccn3)no2)cc1)c1ccccc1` here?
Answer: 36.6%

Question: Which inhibition does the source give for `O=C(NCC(=O)N1CCCCCCC1)c1ccccc1Cl` here?
Answer: -25.1%

Question: Which inhibition does the source give for `CCCOc1cccc(C(=O)Nc2nnn(CCC)n2)c1` here?
Answer: -31.2%

Question: With `CCOC(=O)c1c(NC(=O)CN2C(=O)NC3(CCC(C)CC3)C2=O)sc(C)c1CC` (centres undefined) as the molecule, how does the inhibition read?
Answer: 0.199%

Question: With `COC(=O)Cn1cc(/C=C/[N+](=O)[O-])c2ccccc21` as the molecule, how does the inhibition read?
Answer: 1.38%

Question: Which inhibition does the source give for `O=C(Nc1nc2ccc([N+](=O)[O-])cc2s1)c1ccc(S(=O)(=O)N2CCCc3ccccc32)cc1` here?
Answer: 75.6% (active)

Question: For `CC(=O)c1ccc(S(=O)(=O)N2CCN(c3nc4c(C)c(C)ccc4cc3C#N)CC2)cc1`, which inhibition is on record?
Answer: 3.2%

Question: Which inhibition does the source give for `OCC1(CO)CC2(C1)CC(CO)(CO)C2` here?
Answer: -3.8%

Question: With `CCOC(=O)c1c(C)[nH]c(C(=O)NCCN2CCOCC2)c1C` as the molecule, how does the inhibition read?
Answer: 8.7%

Question: With `COc1ccccc1NC(=O)N(O)C1(C#N)CCCCC1` as the molecule, how does the inhibition read?
Answer: -7.2%

Question: With `COC(=O)C1CC2=C(CC(C)(C)CC2=O)N(c2ccccc2)C1=O` (centres undefined) as the molecule, how does the inhibition read?
Answer: -6.85%

Question: Which inhibition does the source give for `COc1ccccc1N1CCN(S(=O)(=O)c2ccc(Cl)cc2)CC1` here?
Answer: 8.65%

Question: Which inhibition does the source give for `O=C(/C=C/c1ccc([N+](=O)[O-])o1)NNC(=O)c1ccc(F)cc1` here?
Answer: 80.8% (active)

Question: For `COc1cc2c(cc1O)C(SC)=NC(C)(C)C2`, which inhibition is on record?
Answer: 73.8% (active)

Question: With `COc1ccc(S(=O)(=O)N2CCOCC2)cc1NC(=O)c1ccc(OCC(C)C)c(OC)c1` as the molecule, how does the inhibition read?
Answer: -3.59%

Question: Which inhibition does the source give for `Cc1ccc2nc(Nc3ccccc3O)nc(-c3ccccc3)c2c1` here?
Answer: -6.93%

Question: For `Cc1cccc(CS(=O)(=O)c2ncc(Cl)c(C(=O)Nc3ccc(F)cc3)n2)c1`, which inhibition is on record?
Answer: 41%

Question: With `COc1ccc(CNCCCn2cnc3c(OCc4ccccc4)ncnc32)cc1` as the molecule, how does the inhibition read?
Answer: -4.78%

Question: With `CC1CCCCC1NC(=O)/C(C#N)=C/C=C/c1ccccc1[N+](=O)[O-]` (centres undefined) as the molecule, how does the inhibition read?
Answer: 87% (active)

Question: Which inhibition does the source give for `CCC1([N+](=O)[O-])COC(c2ccc(C(C)C)cc2)OC1` (centres undefined) here?
Answer: -55.6%

Question: Which inhibition does the source give for `Cc1cc(C)n(CC(O)COc2ccc(C(C)(C)C)cc2)n1` (centres undefined) here?
Answer: -18.8%

Question: Which inhibition does the source give for `COc1cc(CCC(=O)N2CCN(c3ccccc3Cl)CC2)cc(OC)c1OC` here?
Answer: 7.49%

Question: With `CC[C@]1(O)CC2CN(CCc3c([nH]c4ccccc34)[C@@](C(=O)OC)(c3cc4c(cc3OC)N(C=O)[C@H]3[C@@](O)(C(=O)OC)[C@H](OC(C)=O)[C@]5(CC)C=CCN6CC[C@]43[C@@H]65)C2)C1` (some centres undefined) as the molecule, how does the inhibition read?
Answer: 45.8%

Question: Which inhibition does the source give for `CC1(C)N=C(N)NC(Nc2ccc(Cl)cc2)=N1` here?
Answer: 4.8%

Question: Which inhibition does the source give for `CCN(CC)S(=O)(=O)c1ccc(NC(=O)c2cccnc2Cl)c(NC(=O)c2cccnc2Cl)c1` here?
Answer: 74.2% (active)

Question: For `CN(C)CCCN(C(=O)c1ccc(S(=O)(=O)N2CCCCCC2)cc1)c1nc2ccc(Br)cc2s1`, which inhibition is on record?
Answer: 92.8% (active)

Question: For `COc1ccc(/C=C2\SC(=S)N(CCCC(=O)NC3CCCC3)C2=O)cc1OC`, which inhibition is on record?
Answer: 37.5%

Question: With `O=C(COC(=O)C1CCN(S(=O)(=O)c2ccc3c(c2)OCCO3)CC1)Nc1ccccc1OC(F)F` as the molecule, how does the inhibition read?
Answer: -1.73%

Question: Which inhibition does the source give for `COc1ccc(-n2c(C)nn(CC3CC3)c2=O)cc1` here?
Answer: -0.556%

Question: Which inhibition does the source give for `Cc1ccc(CN2CCN(c3ncccn3)CC2)c(C)c1` here?
Answer: 4.53%

Question: For `Cc1ccc(-n2c(O)c(C=Nc3ccc(S(=O)(=O)Nc4ncccn4)cc3)c3ccccc3c2=O)cc1C`, which inhibition is on record?
Answer: 7.63%

Question: For `Cc1cc([N+](=O)[O-])c(=O)[nH]c1C`, which inhibition is on record?
Answer: -0.774%

Question: With `COC(=O)Cc1[nH]n(-c2nc3ccccc3s2)c(=O)c1C(C)=Nc1ccc(OC)cc1` as the molecule, how does the inhibition read?
Answer: 95.4% (active)

Question: Which inhibition does the source give for `O=C(NCCc1ccccc1)c1cccc(NC(=O)c2ccccc2)c1` here?
Answer: -26.7%

Question: For `CC(=O)NC(CC(=O)Nc1nccs1)c1ccccc1` (centres undefined), which inhibition is on record?
Answer: -5.93%

Question: With `CCOc1cc(/C=C(/C#N)c2ccc(Cl)cc2)cc(Cl)c1OCC(=O)O` as the molecule, how does the inhibition read?
Answer: 98.2% (active)

Question: For `CC(C)(C)c1ccc(OC2=CS(=O)(=O)c3ccccc32)cc1`, which inhibition is on record?
Answer: -25.6%

Question: For `S=C(NCc1cccnc1)Nc1ccc(Cl)cc1Cl`, which inhibition is on record?
Answer: -6.79%

Question: Which inhibition does the source give for `COCCSc1nnc(NC(=O)c2cc(OC)c(OC)cc2[N+](=O)[O-])s1` here?
Answer: -2.51%

Question: For `O=C(CN1CCc2ccccc2C1)Nc1cccc(S(=O)(=O)N2CCOCC2)c1`, which inhibition is on record?
Answer: 4.73%

Question: For `Cc1ccc2c(O)c(Cc3ccccc3)c(=O)[nH]c2n1`, which inhibition is on record?
Answer: 2.8%

Question: For `O=C(Nc1ccc2ccccc2c1[N+](=O)[O-])c1ccccc1`, which inhibition is on record?
Answer: -36.6%

Question: With `COc1ccc(C2=NN(c3nc4ccccc4s3)C(=O)C2)cc1` as the molecule, how does the inhibition read?
Answer: 19.7%

Question: Which inhibition does the source give for `CCCC/C(C)=N/NC(=O)NC1CCCCC1` here?
Answer: 4.57%

Question: Which inhibition does the source give for `COc1ccc(C(=O)Nc2ccnn2C2CCN(Cc3ccncc3)CC2)cc1` here?
Answer: -5.32%

Question: Which inhibition does the source give for `COc1ccc(C(=O)OCC(=O)c2cc(C)n(CC3CCCO3)c2C)cc1[N+](=O)[O-]` (centres undefined) here?
Answer: -13.5%

Question: With `Nc1ccc2c(c1)C(O)c1ccc(Cl)cc1-2` (centres undefined) as the molecule, how does the inhibition read?
Answer: -6.14%

Question: With `S=C(NCCCc1ccccc1)Nc1ccc(Br)cc1` as the molecule, how does the inhibition read?
Answer: -6.26%

Question: With `COc1cc2c(cc1OC)C(Nc1ccc(S(N)(=O)=O)cc1)=NC(C)(C)C2` as the molecule, how does the inhibition read?
Answer: 12.1%

Question: With `CN(C(=O)CSc1nncc2ccccc12)C1CCCCC1` as the molecule, how does the inhibition read?
Answer: -4.81%

Question: With `CCN(CC)CCCN=Cc1c(O)n(-c2ccc(C)cc2)c(=O)c2ccccc12` as the molecule, how does the inhibition read?
Answer: -6.61%

Question: Which inhibition does the source give for `CC1CN(C(=O)CCC(=O)NCCCN2CCC(Cc3ccccc3)CC2)c2cc(Cl)ccc2O1` (centres undefined) here?
Answer: 81.8% (active)

Question: Which inhibition does the source give for `COc1ccc(C(=O)Nc2cccc(NC(=O)c3ccc(OC)cc3OC)n2)c(OC)c1` here?
Answer: -13.3%

Question: For `CCCCNC(=O)C(C)N(CCN(C)C)C(=O)CCCN1C(=O)NC(c2ccc(Cl)cc2)C(C(=O)OCc2ccccc2)=C1C` (centres undefined), which inhibition is on record?
Answer: 91.1% (active)

Question: With `COc1ccc(C2=Nn3c(nnc3-c3ccccc3OC)SC2)cc1OC1CCCC1` as the molecule, how does the inhibition read?
Answer: 65.9% (active)

Question: With `Cc1[nH]c2c(C(=O)N3CCCC(CCC(=O)NCc4ccccc4F)C3)cccc2c1C` (centres undefined) as the molecule, how does the inhibition read?
Answer: -16%

Question: With `O=C(C1CC(=O)N(C2CCCC2)C1)N1CCN(c2cccc(C(F)(F)F)c2)CC1` (centres undefined) as the molecule, how does the inhibition read?
Answer: 3.91%

Question: With `COc1ccc(NC(=O)C(=O)NCC(=O)Nc2cccc(C(F)(F)F)c2)cc1` as the molecule, how does the inhibition read?
Answer: 3.29%

Question: With `CN(C)c1ccc(CSc2ccccc2)cc1` as the molecule, how does the inhibition read?
Answer: -111%

Question: For `O=C(NN=Cc1ccccc1)c1ccccc1`, which inhibition is on record?
Answer: -52.5%

Question: Which inhibition does the source give for `O=C(O)c1cc(S(=O)(=O)N(Cc2ccccc2)c2cccc(C(F)(F)F)c2)ccc1Cl` here?
Answer: 11.3%

Question: With `O=C(NC1=CC(=O)c2ccccc2C1=O)c1ccccc1` as the molecule, how does the inhibition read?
Answer: 94.4% (active)

Question: With `Cc1ccc(CS(=O)(=O)c2ncc(Cl)c(C(=O)Nc3nnc(C)s3)n2)cc1` as the molecule, how does the inhibition read?
Answer: 85.4% (active)

Question: For `CC1(C)C2CCC1(C)C(OC(=O)c1ccc(O)cc1)C2` (centres undefined), which inhibition is on record?
Answer: -0.433%

Question: With `COc1cc(O)c2c(=O)c3c(O)c(O)ccc3oc2c1OC` as the molecule, how does the inhibition read?
Answer: -1.36%

Question: For `CCN(CC)S(=O)(=O)c1ccc(Cl)c(NC(=O)c2ccncc2)c1`, which inhibition is on record?
Answer: 0.4%

Question: Which inhibition does the source give for `COc1ccc2[nH]c3c(C)c4cc[n+](C)cc4c(C)c3c2c1` here?
Answer: 50.4%

Question: Which inhibition does the source give for `COc1ccc(/C=N/Nc2ccccc2C(=O)O)cc1` here?
Answer: -4.16%

Question: With `COc1ccc(C(=O)CCC(=O)Nc2ccc(Cl)cc2)cc1` as the molecule, how does the inhibition read?
Answer: -4.44%

Question: Which inhibition does the source give for `COc1ccc(C(C[N+](=O)[O-])n2nc(C)cc2C)cc1` (centres undefined) here?
Answer: 27.2%

Question: Which inhibition does the source give for `Cc1ccc(-c2nnc(-c3ccc(NC(=O)c4cccs4)cc3)o2)cc1` here?
Answer: 73.5% (active)

Question: Which inhibition does the source give for `Cc1cccc(C=CC(=O)c2ccc(Cl)cc2)c1` here?
Answer: -37.5%

Question: With `C=CCn1c(CNS(=O)(=O)c2ccc(Br)cc2)nnc1SC` as the molecule, how does the inhibition read?
Answer: -0.805%

Question: Which inhibition does the source give for `Cc1cc(C)nc(S/C=C/C(=O)c2ccccc2)n1` here?
Answer: 80.6% (active)

Question: With `CC(C)=CCc1ccc(O)c(=O)cc1C(C)C` as the molecule, how does the inhibition read?
Answer: 71.6% (active)

Question: For `COc1ccc(C(=O)Nc2ccccc2C(=O)N/N=C/c2ccc(O)c(OC)c2)cc1`, which inhibition is on record?
Answer: 73.3% (active)

Question: Which inhibition does the source give for `CCOC(=O)C(CO)NC(=O)C1(NC(C)=O)CCCC1` (centres undefined) here?
Answer: -14.8%

Question: With `CC(=O)Nc1ccccc1Sc1ccc2c3c(cccc13)C(=O)N(c1ccc(C)cc1)C2=O` as the molecule, how does the inhibition read?
Answer: 65.2% (active)

Question: With `CC1CCCN(CC(O)COCc2ccccc2)C1` (centres undefined) as the molecule, how does the inhibition read?
Answer: -13.7%

Question: Which inhibition does the source give for `CCN(CC(=O)NCCCN1CCOCC1)S(=O)(=O)c1cc(Cl)ccc1Cl` here?
Answer: 12.6%

Question: With `NC(=O)C1CCN(C(=O)c2ccc(-c3ccccc3)cc2)CC1` as the molecule, how does the inhibition read?
Answer: -7.15%

Question: Which inhibition does the source give for `COc1ccc([N+](=O)[O-])cc1N(CC(O)Cn1nnc2ccccc21)S(=O)(=O)c1ccc(C)cc1` (centres undefined) here?
Answer: -0.297%

Question: For `O=C(CSc1ccccc1F)NC1CCS(=O)(=O)C1` (centres undefined), which inhibition is on record?
Answer: -4.88%

Question: For `O=C(CN1CCN(S(=O)(=O)c2ccc(Br)cc2)CC1)Nc1ccccc1C(=O)c1ccccc1`, which inhibition is on record?
Answer: -0.0235%

Question: For `Oc1ccccc1CN1CCN(C(c2ccccc2)c2ccccc2)CC1`, which inhibition is on record?
Answer: 5.95%
